Measured values taken from PubChem BioAssay AID720517 (National Center for Advancing Translational Sciences (NCATS), 2013).
Inconclusive results are not listed. Active and inactive are the calls of the source. Calls follow the shape of the dose curve; as a rule, active = well fitted activation curve with a large enough effect; inconclusive = small, poorly fitted or top-dose-only effect; inactive = flat fitted curve, though single readings scatter.

Test: qHTS for Inhibitors of Cell Surface uPA Generation: FP59 Counterscreen for Cherry-picked Compounds; also: 0% is about no effect
Settings: FP59 anthrax toxin cytotoxicity counterscreen, cells; series mostly up to 115 µM; activity (protection from FP59): at the top concentration

Compound	activity (protection from FP59)
O=C(c1ccc(F)c([N+](=O)[O-])c1)N1CC2CC(C1)c1cccc(=O)n1C2 (stereo not given)	-1.17% (inactive)
COc1ccccc1N1CCN(Cc2ccc(SC)cc2)CC1	-1.45% (inactive)
FC(F)(F)Oc1ccc(NC2=NCCCS2)cc1	-1.48% (inactive)
CCCCCn1c(=O)c(C(=O)Nc2ccccn2)c(O)c2ccccc21	-0.573% (inactive)
COC(=O)C1=C(c2cccc(OC)c2OC)C[C@@H]2CC[C@H]1N2C(=O)NC1CC1	-1.47% (inactive)
O=c1[nH]c(=O)n(-c2ccc(Cl)cc2)c(O)c1C=Nc1ccc(S(=O)(=O)Nc2nccs2)cc1	-1.39% (inactive)
Cc1ncc(CN2CCCC(C(=O)c3cccc(OC(C)C)c3)C2)s1 (stereo not given)	-1.32% (inactive)
COCC(=O)N1Cc2ccccc2-n2nncc2C1	-1.41% (inactive)
Cc1cc(C(=O)NP(=O)(N2CCOCC2)N2CCOCC2)c(C)n1C1CC1	-0.0947% (inactive)
C[N+](C)(C)CCOC(=O)CBr	-1.22% (inactive)
COc1ccc(-c2nn(CCC#N)cc2C(=O)Nc2cccc([N+](=O)[O-])c2)cc1OC	-1.37% (inactive)
COc1ccccc1NC(=O)N1C[C@@H]2C[C@@H](C1)c1cccc(=O)n1C2	-1.26% (inactive)
CCOc1ccc(CN2CCN(C(=O)Cc3ccccc3)CC2)cc1	-0.338% (inactive)
Cc1ccc(-n2c(O)c(C=NCCN3CCNCC3)c(=O)[nH]c2=S)cc1	-1.47% (inactive)
COc1ccc(-c2nn(CCC#N)cc2C(=O)Nc2ccccc2)cc1OC	-1.33% (inactive)
O=P1(NCCCl)OCCCN1CCCl (stereo not given)	-0.82% (inactive)
O=c1[nH]c(=O)n(CCc2ccccc2)c(O)c1C=NC1CC1	-1.46% (inactive)
c1cncc(C2CCCCN2)c1 (stereo not given)	-0.643% (inactive)
CCOC(=O)c1ccc(N=Cc2c(O)n(-c3ccc(OC)cc3)c(=S)[nH]c2=O)cc1	-1.58% (inactive)
Cc1ccccc1O	-1.37% (inactive)
